Hit rate of the full screen: of about 69,000 compounds, about 950 (1.4%) showed an effect of 50% or more. The entries come from a sample that favours strong results as a whole.

This assay has as its system Mycobacterium tuberculosis. Nature of the assay: Cornell M. t heat shock assay. Also: in the data most compounds retested in dose-response had high values. The arrangement: dose or concentration left out as unconfirmed. It counts as functional, organism-based.
Consider `Cc1nc2c(c(NCc3cc4ccccc4s3)n1)CCNCC2`, for which the “Percent Effect” value turned out to be -9.753%. With `O=C(O)C(F)(F)F.O=C1CC[C@H]2[C@H](CCN2C(=O)C2CCCO2)N1Cc1cccnc1` (stereo partly specified), the “Percent Effect” value is 1.298%. In the case of `Cc1ccc(N2CCO[C@H]3CN(Cc4cccnc4)C[C@H]32)nn1.O=C(O)C(F)(F)F.O=C(O)C(F)(F)F.O=C(O)C(F)(F)F`, the “Percent Effect” value came to -30.09%. For `CS(=O)(=O)NC[C@@H]1OC[C@H]2CN(Cc3ccccc3)CC[C@H]21.O=C(O)C(F)(F)F` the value was 25.84%; for `CCCn1cc(-c2ccnc(NC3CCc4ccccc43)n2)c(C)n1` (stereo unspecified), 18.89%; for `c1cc(-c2nc(CN3CCn4c(nnc4C4CC4)C3)cs2)cs1`, 159.7%. Turning to `CN(CCc1ccccc1)Cc1nc2c(cnn2C)c(=O)[nH]1`, the “Percent Effect” value is 14.44%. On to `COc1ccc(CN2CC(O)CN(C(=O)OCC(C)C)CC2=O)cc1` (stereo unspecified), for which the “Percent Effect” value stood at 43.83%. The figure for `COc1cccc(C(=O)NC(c2ccccn2)[C@H]2CC[C@H](CN)CC2)c1` (stereo partly specified) is 14.74%. For `Cc1ccc(CN2CCOC3(CCN(CC4CCOC4)CC3)C2)cc1.O=C(O)C(F)(F)F.O=C(O)C(F)(F)F` (stereo unspecified) the value was 35.27%. With `CCOc1cc(C)nc(N2CCN(C(=O)c3cc(C)on3)CC2)n1`, the “Percent Effect” value is listed as -16.01%.

Take `Cc1ccc(-c2nc(CN3CC(n4nc(C)cc4C)C3)no2)cc1`: the “Percent Effect” value is on record as 24.47%. The figure for `COCCN1CC[C@H]2OCC[C@@H](C(=O)N3CCCO3)[C@H]2C1.O=C(O)C(F)(F)F` is -19.22%; for `CN(C(=O)C1CCOCC1)[C@@H]1CCC[C@@H](N2CCCC2)[C@@H]1O` it is 60.86%; for `CN(C)C(=O)CN1CCC2(CCN(CC3CC3)CC2)C1=O.O=C(O)C(F)(F)F` it is -28.35%. The figure for `Cc1cnccc1-c1cnn(CCNC(=O)C(C)(C)C)c1C1CC1.Cl` is -19.45%; for `COCCN1CC[C@@H]2OC(COCC(=O)N3CCCC3)CC[C@@H]21.O=C(O)C(F)(F)F` (stereo partly specified) it is -19.46%; for `CC(C)C(=O)N1CC[C@@H]2[C@H](CC1)N(Cc1cccnc1)CCS2(=O)=O.O=C(O)C(F)(F)F.O=C(O)C(F)(F)F` it is -30.61%. The figure for `Cc1cccc(CN2CCC3(CC2)NC(=O)CC3c2ccccc2)n1.O=C(O)C(F)(F)F` (stereo unspecified) is -4.61%.

Take `Cl.Cl.Clc1cccc(C[C@@H]2NCCC[C@@H]2Nc2cccc(Cl)c2)c1`: the “Percent Effect” value was 105.7%. As for `CCN(C)c1ncnc2c1CCN(Cc1csc(C)n1)CC2.O=C(O)C(F)(F)F.O=C(O)C(F)(F)F`, the “Percent Effect” value amounted to 2.134%. Regarding `CN(C)C(=O)C1(C)CN(Cc2cn(C)c3ccccc23)CCO1` (stereo unspecified), the “Percent Effect” value is 54.51%. With `O=C1NCC2(CCCN(C(=O)Cn3nc4ccccc4n3)CC2)O1` (stereo unspecified), the “Percent Effect” value is 102.6%. With `COC(=O)N1CCC2(CC1)N=C(CCC(C)C)NC2=O`, the “Percent Effect” value came to 95.71%. Regarding `COCCN(CC1CC1)c1nc(CCN)nc2sc(C)c(C)c12`, the “Percent Effect” value is on record as 9.263%. For `N#Cc1ccc(N2CCC3(CCC(=O)N3Cc3cccnc3)CC2)nc1.O=C(O)C(F)(F)F.O=C(O)C(F)(F)F` the value was 16.15%.

The values above are taken from ChEMBL document CHEMBL3988442, “University of Dundee, Small-Polar-MMV Screening Library” (2021).
